Results reported in PubChem BioAssay.
Calls of active or inactive are those of the source.

Each compound was assayed against NADPH oxidase 4 (Homo sapiens) (UniProt Q9NPH5) (assay: compounds shifting NOX4 Amplex Red fluorescence – cell-based, HEK293-NOX4, tetracycline-induced, NOX inhibitor project, primary screen (AID 1160)). Conditions: HEK293-NOX4, Amplex Red H2O2 fluorescence, 45 min; higher = more signal, called active from +8 up or from −8 down.
Sequence of NADPH oxidase 4 (Homo sapiens) (Q9NPH5 whole entry, looked up): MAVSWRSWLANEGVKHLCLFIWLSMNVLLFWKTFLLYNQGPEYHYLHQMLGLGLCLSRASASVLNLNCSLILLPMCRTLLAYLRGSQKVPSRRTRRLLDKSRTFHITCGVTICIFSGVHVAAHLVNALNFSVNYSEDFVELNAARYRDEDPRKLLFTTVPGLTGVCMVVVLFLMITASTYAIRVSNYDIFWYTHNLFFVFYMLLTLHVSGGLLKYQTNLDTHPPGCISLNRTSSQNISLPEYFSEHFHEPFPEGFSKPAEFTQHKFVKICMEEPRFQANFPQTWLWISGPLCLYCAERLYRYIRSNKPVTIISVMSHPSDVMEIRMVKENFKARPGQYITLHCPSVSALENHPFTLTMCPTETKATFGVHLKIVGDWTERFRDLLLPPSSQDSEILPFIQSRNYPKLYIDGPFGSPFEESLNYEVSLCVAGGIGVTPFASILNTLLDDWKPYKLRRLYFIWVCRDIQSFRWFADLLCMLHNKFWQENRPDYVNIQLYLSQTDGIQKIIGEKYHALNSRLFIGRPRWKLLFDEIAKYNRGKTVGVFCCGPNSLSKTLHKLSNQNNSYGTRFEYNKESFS

z-score, inactive:
Cc1cc(C)c(-c2cc([C@H](C)ON=C[C@@H](C)[C@H](OCc3ccccc3)C(C)C)on2)c(C)c1 -0.299, CC(CCN1CCCCc2nc(C)c(C)cc21)=NO[C@H](C)c1cn([C@@H]2COC[C@H]2O)nn1 0.167, COC(=O)[C@H](C)NC(=O)CCC1CC(OC(=O)NCc2ccc3c(c2)OCO3)CC2(CCCC(COC(=O)NCc3ccccc3)O2)O1 (stereo partly specified) 1.22, CC(=O)OC[C@H]1O[C@H](C#CCC2CCCCC2)C=C[C@@H]1OC(C)=O 0.556, CN1CCc2nc(-c3ccccc3)c(-c3ccccc3)cc2C1 -0.0205, CO[C@H]1COC(=O)CCC[C@H](C)[C@H](OC)COC(=O)CC=C[C@@H]1C 0.862, COCOc1ccc(Br)cc1C(=O)C=Cc1ccc2c(c1)OCO2 0.138, CCN1C(=O)[C@H]2[C@H]3[C@H](O)[C@H](O)CC(=NO[C@@H](C)c4cc(-c5c(C)cc(C)cc5C)no4)[C@@H]3CC[C@H]2C1=O 0.175, C[C@@H](c1ccccc1)N1C(=O)[C@H]2[C@H]3[C@H](O)[C@H](O)CC(=NNC(=O)OCc4ccccc4)[C@@H]3CC[C@H]2C1=O 1.07, CO[C@H]1COC(=O)CCC[C@H](C)[C@@H](OC)COC(=O)CC=C[C@@H]1C -0.0115, CO[C@H]1COC(=O)CC=C[C@H](C)[C@H](OC)COC(=O)[C@@H](C)NC(=O)CC=C[C@@H]1C 0.557, CC(CCN1CCCc2nc(C)c(C)cc21)=NOC[C@@H](C)[C@H](OCc1ccccc1)C(C)C -1.68, COc1ccc(COC(=O)NN=C2C[C@@H](O)[C@@H](O)[C@@H]3[C@@H]4C(=O)N([C@@H](C)c5ccccc5)C(=O)[C@@H]4CC[C@H]23)cc1 0.672, C=C(C)C(=O)OC[C@H]1CN2[C@@H](CC[C@@H](C)[C@@H]2c2ccc(Br)cc2)C(=O)O1 0.0898, O=C1[C@H]2[C@H]3[C@H](O)[C@H](O)CC(=NOC[C@@H](O)COCc4ccco4)[C@@H]3CC[C@H]2C(=O)N1Cc1ccc2c(c1)OCO2 0.499, O=C(NN=C1C[C@@H](O)[C@@H](O)[C@@H]2[C@@H]3C(=O)N(c4ccc(F)cc4F)C(=O)[C@@H]3CC[C@H]12)OCc1ccccc1 1.33, CC(=O)OC[C@H]1O[C@H](CC=NOC[C@@H](O)COCc2ccco2)C=C[C@@H]1OC(C)=O 0.748, CCN1C(C)=C(C(=O)OC)[C@@H](c2ccccc2)N2C(=O)[C@](O)(C(=O)OC)CC(C(C)=O)=C12 0.724, CC(C)CON=C1C[C@@H](O)[C@@H](O)[C@@H]2[C@@H]3C(=O)N([C@@H](C)c4ccccc4)C(=O)[C@@H]3CC[C@@H]12 0.799, COC(=O)CC=C1c2ccccc2[C@H](OC)[C@H]1C 0.644, CC(=O)OC[C@H]1O[C@H](CC=NOC[C@@H](O)[C@H]2O[C@@H]3OC(C)(C)O[C@@H]3[C@H]2O)C=C[C@@H]1OC(C)=O 0.136, C#CCCCON=C1C[C@@H](O)[C@@H](O)[C@@H]2[C@@H]3C(=O)N(C[C@@H]4CCCO4)C(=O)[C@@H]3CC[C@H]12 -1.68, CCN1C(=O)[C@H]2[C@H]3[C@H](O)[C@H](O)CC(=NNC(=O)OCc4ccccc4)[C@H]3CC[C@H]2C1=O 0.424, C[C@@H]1CC[C@H]2C(=O)OC(Cc3ccccc3)CN2[C@H]1c1ccc(Br)cc1 (stereo partly specified) 0.268, CC(C)=NOC(C)CN1CCCCc2nc(C)c(C)cc21 (stereo unspecified) -0.278, COC(=O)[C@@H]1CC[C@H](C)[C@@H](c2ccc(C)cc2)N1C(=O)c1ccc(C=NOC[C@@H](O)[C@H]2O[C@@H]3OC(C)(C)O[C@@H]3[C@H]2O)cc1 0.589, CCOC(=O)[C@H](Cc1ccccc1)NC(=O)CCC1CC(OC(=O)NCc2cccc3ccccc23)CC2(CCCC(COC(=O)NCCc3ccccc3OC)O2)O1 (stereo partly specified) 1.15, CON=C[C@@H](OC)[C@H](C)C=CCC(=O)OC 0.358, O=C(NCCC[N+]1=CC=NC1c1ccccc1)N1CCCc2nc(-c3ccc(Br)cc3)ccc21 (stereo unspecified) -0.261, COc1cccc([C@H](O)Cn2cc(-c3ccc(CON=C(C)C)cc3)nn2)c1 -0.0373, C=CC[C@@H]1C=C[C@H](Oc2ccc(C)cc2)[C@@H](COC(=O)NCc2cccc3ccccc23)O1 -0.187, COC(=O)[C@H](C)NC(=O)CCC1CC(OC(=O)NCCc2ccc(F)cc2)CC2(CCCC(COC(=O)NCCOc3ccccc3)O2)O1 (stereo partly specified) 0.622, CO[C@@H](C(C)C)[C@@H](C)C1OC(=O)CC1O (stereo partly specified) 0.129, CO[C@@H]1C=CCC(=O)N[C@@H](C)C(=O)OC[C@@H](NS(=O)(=O)c2ccc(C)cc2)[C@H](C)C=CCC(=O)OC[C@H]1C 0.732, O=C1[C@H]2[C@H]3[C@H](O)[C@H](O)CC(=NO[C@@H]4O[C@H](CO)[C@@H](O)[C@H](O)[C@H]4O)[C@@H]3CC[C@H]2C(=O)N1C1CCCCC1 0.607, CCOC(=O)[C@H](CC(C)C)NC(=O)CCC1CC(OC(=O)NCc2ccc3c(c2)OCO3)CC2(CCCC(COC(=O)NCCOc3ccccc3)O2)O1 (stereo partly specified) -1.63
